FLuc counter = firefly luciferase modulation, counter-screen for miR-21 project | P08659 | purified FLuc, Km substrates, luminescence inhibition | Potency, µM (highest dose often 57.5 µM), for inactives: at the highest dose activity change, negative = inhibition, usual class: inhibitors | 360,000 compounds, 6.9% hits;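 note: plate controls were vehicle for no effect and reference inhibitor for full effect; nearly all actives have a fitted effect of over 55% in size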
Target sequence (P08659 whole entry, looked up): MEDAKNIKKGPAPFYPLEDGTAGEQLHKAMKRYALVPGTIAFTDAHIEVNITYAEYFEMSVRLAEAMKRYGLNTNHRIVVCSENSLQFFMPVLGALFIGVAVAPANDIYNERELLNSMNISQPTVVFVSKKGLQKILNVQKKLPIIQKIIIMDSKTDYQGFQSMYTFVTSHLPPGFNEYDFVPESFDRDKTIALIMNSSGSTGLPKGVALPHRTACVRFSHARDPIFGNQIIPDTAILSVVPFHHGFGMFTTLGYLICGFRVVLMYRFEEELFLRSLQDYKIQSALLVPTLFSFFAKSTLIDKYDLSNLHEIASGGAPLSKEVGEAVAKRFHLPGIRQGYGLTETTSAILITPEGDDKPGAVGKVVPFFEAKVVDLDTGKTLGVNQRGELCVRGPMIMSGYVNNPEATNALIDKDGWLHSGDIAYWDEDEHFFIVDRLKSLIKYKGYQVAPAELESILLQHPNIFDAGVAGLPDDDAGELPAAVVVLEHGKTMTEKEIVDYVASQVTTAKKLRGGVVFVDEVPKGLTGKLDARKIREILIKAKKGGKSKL
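Biochemical qHTS of compounds, final roughly 60 µM downward over six points, against 10 nM purified firefly luciferase using Km concentrations of substrates (10 uM D-luciferin, 10 uM ATP) in Tris acetate pH 7.5 buffer; luminescence output.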
ELG1 genotoxic = inducers of genotoxicity in HEK293T ELG1-luciferase cells; 330,000 compounds, 1.3% hits; HEK293T ELG1-luciferase reporter, luminescence, 16 h; Potency, µM (titrated, usually from 46 µM), inactives show at the highest dose activity change, positive = activation, actives largely listed as activators; AID 504466; note: % of control where 0% means no effect; nearly all actives have a fitted effect of over 60% in size
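Reporter readout depends on ELG1 protein level, which increases with genetic stress. After 16 hr compound exposure at 37 °C, luciferase activity was quantified using ONE-Glo.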
NPC1 promoter act = activators of NPC1 promoter. Huh7 NPC1 promoter luciferase reporter, 24 h. 320,000 compounds, 2.4% hits. Potency, µM (series often up to 9.22 µM), for inactives: top-dose activation, actives largely listed as activators. AID 485313; note: % of control where 0% means no effect; nearly all actives have a fitted effect of over 60% in size
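Stably transfected Huh7 (NPC1 promoter→luciferase), 1500 cells/well in Opti-MEM + 10% FBS, 2 h settle, then compound 24 h at 37 °C. Luminescence after 10 min with Amplite reagent.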
SMN2 splice up = SMN2 splice variant enhancement; 210,000 compounds, 2.8% hits; Potency, µM (highest dose often 46.1 µM), without a hit: at the highest dose activity change, positive = activation, most hits filed as activators; HEK293 SMN2-luciferase splicing reporter, luminescence, 30-36 h; note: % of control where 0% means no effect; nearly all actives have a fitted effect of over 55% in size
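HEK293 cells carry an SMN2 minigene-luciferase reporter in which exon 7 inclusion puts luciferase in frame. Cells were seeded at 2000 cells/well, attached for 10-12 hours, then exposed to compounds for 30-36 hours at 37C before ONE-Glo luminescence.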
ELG1 DNA repair = ELG1-dependent DNA repair inhibition | 330,000 compounds, 2.3% hits | HEK293T ELG1-luciferase reporter, luminescence, 16 h; DNA damage induced by 5-fluorouridine | Potency, µM (highest dose often 46.1 µM), without a hit: at the top dose activity change, negative = inhibition, usual class: inhibitors | AID 504467; note: % is set by controls: 0 for no effect and ±100 for the full control effect; nearly all actives have a fitted effect of over 55% in size
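5-Fluorouridine DNA damage + compound/DMSO, 2,000 cells/well, 16 h, 37 °C/5% CO2. ONE-Glo, 30 min RT, luminescence. Readout = decrease in reporter signal.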
Rab9 prom act = Rab9 promoter activation. Huh7 Rab9 promoter-luciferase reporter, luminescence, 24 h. Potency, µM (highest dose often 9.22 µM), inactives show top-dose activation, negative = inhibition, usual class: activators. 320,000 compounds, 2.8% hits. AID 485297; note: % of control where 0% means no effect; nearly all actives have a fitted effect of over 60% in size
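Using Huh7 cells stably transfected with Rab9 promoter–luciferase, compounds were incubated 24 h at 37 °C, 5% CO2; luciferase luminescence was read 10 min after reagent addition.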
Starred values were filed as active, the others as inactive; ? = inconclusive; . = no result shown; [ ] = remark or other dose. Shown are actives, neighbours in structure and some others; about 9.4% of the full set was active somewhere. Calls come from the whole dose curve; as a rule, active = well fitted curve in the direction sought with a large enough effect; inconclusive = small, poorly fitted or top-dose-only effect, or another doubt; inactive = no such curve, though single readings can be large; an effect the other way counts as inactive or inconclusive. Potency is the fitted concentration of half-maximal effect.

SMILES	FLuc counter	ELG1 genotoxic	NPC1 promoter act	SMN2 splice up	ELG1 DNA repair	Rab9 prom act
Cc1[nH]n(-c2ccccc2)c(=O)c1/C=N/NC(=O)c1ccc(O)cc1O	2.1µM*	?	19%	.	-2%	11%
COc1ccc(NC(=O)c2cc(-c3cccs3)on2)cc1OC	-5%	3%	0%	-2%	?	0%
C=CCN=C1N[C@@H](c2ccc(Br)cc2)C(C(=O)OC)=C(C)N1Cc1ccccc1	2%	.	3%	.	.	-12%
O=C(Nc1ccc([N+](=O)[O-])cc1)Nc1nc(-c2ccc(Cl)s2)cs1	-1%	-8%	-40%	-73%	10µM*	-47%
Cc1ccc(NS(=O)(=O)c2ccc(-c3cc(C)no3)cc2)c(C)c1	-20%	.	.	.	.	.
COCCCNC(=O)c1sc2ncnc(N3CCc4ccccc4C3)c2c1C	-15%	-10%	2%	.	8.2µM*	13%
COc1ccc(C(=O)CC(=O)c2ccccc2O)cc1OC	?	?	11%	?	?	-4%[1.84 µM]
Cc1ccc(/C=C(\C#N)C(=O)N2CCCC2)c(C)c1	15µM*	?	-14%	12%	?	-6%
COc1cccc(CNc2ccc3[nH]c(=O)[nH]c3c2)c1OCc1ccc(F)cc1	-3%	-5%	1%	.	?	-2%
COc1cccc(-c2cc(C(=O)NCc3ccco3)c3ccccc3n2)c1	21µM*	-11%	9%	.	?	1%
CCc1ccc(-n2nc(CO)c(C(=O)NCc3ccccn3)n2)cc1	?	.	.	-26%	.	.
O=S1(=O)CC/C(=N\Nc2ccccc2)c2ccsc21	?	7%	1%	-11%	9%	-1%
COc1ccc(OC)c(NC(=O)CSc2cn(CC(=O)N3CCCCCC3)c3ccccc23)c1	-4%	.	.	.	.	.
Cn1cc(C(=O)c2ccccc2)cc1-c1nc2ccccc2n1C	-10%	-17%	0%	-10%	-25%	-6%
CCCCN1C(=O)/C(=C2\SC(N3CCCCC3)=NC2=O)c2ccccc21	2.1µM*	?	1.4µM*	?	?	1.8µM*
Cc1ccc(C(=O)O)cc1NC(=S)NC(=O)c1ccc(-c2ccccc2)cc1	1.5µM*	?	?	.	?	?
COC(=O)N1N=C(c2ccc(Br)cc2)CC1(O)C(F)(F)F (centres undefined)	11µM*	?	3.5µM*	16µM*	?	?
COc1ccccc1S(=O)(=O)Cc1ccc(C(=O)NCc2ccc(Cl)cc2)o1	3%	.	.	-26%	.	.
Cc1cc(/C=C2/NC(=O)N(c3ccccc3)C2=O)c(C)n1-c1cccnc1	3.4µM*	?	2.2µM*	7.9µM*	?	1.6µM*
O=C(NCc1ccc(Cl)cc1)c1cc2ccccc2oc1=O	?	8%	1%	.	?	2%
c1ccc(CCCNc2ncnc3nc[nH]c23)cc1	-17%	1%	9%	-13%	-15%	1%
CCOc1ccc(NC(=O)Cn2c(=O)n(Cc3ccc(C(=O)NCc4ccc(C)cc4)cc3)c(=O)c3ccccc32)cc1	1%	.	.	-2%	.	.
COc1ccc(/C=C\c2onc(C)c2S(=O)(=O)N2CCC(C(=O)NCCC(C)C)CC2)cc1	1%	0%	-3%	-10%	-26%	6.3µM*
Cc1cc(/C=C2/NC(=S)NC2=O)c(C)n1-c1cccnc1	5.4µM*	21%	24%	?	6%	?
CCCCOC(=O)c1ccc(NC(=O)c2ccoc2C)cc1	?	21µM*	21%	?	-3%	?
SMILES	FLuc counter	ELG1 genotoxic	NPC1 promoter act	SMN2 splice up	ELG1 DNA repair	Rab9 prom act
CCC(C)(C)NC(=O)C(c1ccc(OC)cc1)N(Cc1cccs1)C(=O)CCC(=O)Nc1cc(C)on1 (centres undefined)	2%	-5%	-6%	-12%	18µM*	0.63µM*
Cc1cccc(-c2nc(=S)c3c(o2)CCCC3)c1	3.4µM*	?	1.4µM*	11µM*	?	1.4µM*
Cc1cc(N/N=C/c2ccc(F)cc2)nc(-n2nc(C)cc2C)n1	-3%	-12%	-5%	.	?	-8%
COc1ccc(OCc2cc(C(=O)N3CCCN(C(C)=O)CC3)no2)c(Cl)c1	27µM*	?	?	.	?	30%
N=C(N)c1ccc(N2CCN(C3CCN(CC(=O)O)CC3)CC2)cc1	.	.	.	-6%	.	.
Cc1cccc(OCc2nc(-c3ccccn3)n[nH]2)c1	-13%	.	.	-42%	.	.
Cc1ccc(S(=O)(=O)Nc2ccc3cn[nH]c3c2)cc1	0%	0%	-1%	.	1%	-2%
COc1cccc(-c2ncc3ccccc3c2COC(=O)c2ccco2)c1	-15%	1%	-1%	.	?	-4%
C=C1C[C@@]23C[C@]1(O)CC[C@@H]2[C@]12C=C[C@@H](O)[C@](C)(C(=O)O1)[C@H]2[C@H]3C(=O)O	.	.	.	-7%[20.6 µM]	.	.
Fc1ccc(N2CCN(Cc3ccccn3)CC2)cc1	0%	-2%	-7%	-5%	-4%	9%
COc1cc2nc(N3CCCN(C)CC3)nc(NC3CCN(Cc4ccccc4)CC3)c2cc1OC	.	.	-35%[46.1 µM]	.	.	-40%[46.1 µM]
COc1ccc(-c2noc(CSc3nc4ccccc4[nH]3)n2)cc1	2%	.	.	0%	.	.
Cc1ccc(-c2n[nH]c3c2C(c2cccc(O)c2)N(c2ccc(C(=O)O)cc2)C3=O)cc1 (centres undefined)	8.5µM*	1%	-2%	4%	2%	-2%
CC(C)c1ccc(/C=C2\SC(=O)N(CC(=O)NC3C=CS(=O)(=O)C3)C2=O)cc1 (centres undefined)	1.2µM*	5%	26%	.	?	23%
COc1ccc(Nc2cccccc2=O)cc1	?	3%	29%	2%	?	22%
CCOc1cccc(C(=O)N(Cc2ccc(C)o2)C2CCS(=O)(=O)C2)c1 (centres undefined)	-2%	.	.	-4%	.	.
O=C(NC1=NCCS1)c1cc(-c2ccccc2)nn1-c1ccccc1	1%	-1%	12%	-18%	-3%	7%
CC(CNC(=O)c1ccc2nc(Cc3ccccc3)oc2c1)c1ccccc1 (centres undefined)	-3%	.	.	.	.	.
COc1ccc(C(=O)Nc2ccccc2C(=O)NC(Cc2ccc(O)cc2)C(=O)NNC(=O)c2ccccc2Cl)cc1 (centres undefined)	13µM*	-1%	2%	-11%	?	-4%
Cc1cccc(-n2c3c(cc(-c4nc(-c5ccc(Cl)cc5)cs4)c2=O)C(=O)CC(C)(C)C3)c1	-6%	.	.	-5%	.	.
COc1ccc(C(=O)/C=C/N2CCCCC2)cc1OC	24µM*	19%	?	-2%	-27%	23%

Screens from PubChem BioAssay.
